Reference: PubChem BioAssay (NCATS)
“And” between values parts separate entries of the source, which are not always exact repeats. Identical values can stand only once. Inconclusive results are not listed. The source made the active and inactive calls. Calls come from the whole dose curve; as a rule, active = well fitted curve in the direction sought with a large enough effect; inconclusive = small, poorly fitted or top-dose-only effect, or another doubt; inactive = no such curve, though single readings can be large; an effect the other way counts as inactive or inconclusive.

Experiments:
KB-3-1 = assay: Cytotoxic Profiling of Annotated Libraries Using Quantitative High-Throughput Screening (AID 1296008); conditions: Five cell lines viability, CellTiter-Glo ATP luminescence, 48-72 h; max response: stronger effect = lower value; note: nearly all actives have a fitted effect of over 60% in size; note: potency is the fitted concentration of half-maximal effect; for max response: % is set by controls: 0 for no effect and ±100 for the full control effect
Procedure, shortened: (§1)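 Cytotoxicity was measured as CellTiter-Glo ATP luminescence, read after 10 min at room temperature. Compound treatment of the cells lasted 48 or 72 hr at 37 degrees Celsius in a qHTS format.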

HaCat [1] = assay: as above; conditions: Five cell lines viability, CellTiter-Glo ATP luminescence, 48-72 h; max response: stronger effect = lower value
Procedure, shortened: as §1

NIH3T3 = assay: as above; conditions: Five cell lines viability, CellTiter-Glo ATP luminescence, 48-72 h; max response: stronger effect = lower value
Procedure, shortened: as §1

CAOV3 = assay: Primary qHTS to identify gynecologic anti-cancer compounds using libraries of approved drugs and bioactive compounds (AID 1345084); conditions: Gynecologic cancer cell panel viability, ATPlite luminescence, 48 h; series mostly up to 57.5 µM; note: % is set by controls: 0 for no effect and ±100 for the full control effect; nearly all actives have a fitted effect of over 55% in size
Procedure, shortened: (§2)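 Cytotoxicity screen measuring ATP content by luciferase luminescence. Each compound is applied at five concentrations for 48 h at 37 C with 5% CO2.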

Es-2 = assay: as above; conditions: Gynecologic cancer cell panel viability, ATPlite luminescence, 48 h; series mostly up to 57.5 µM
Procedure, shortened: as §2

HeLa = assay: as above; conditions: Gynecologic cancer cell panel viability, ATPlite luminescence, 48 h; series mostly up to 57.5 µM
Procedure, shortened: as §2

Hek293T = assay: as above; conditions: Gynecologic cancer cell panel viability, ATPlite luminescence, 48 h, control line for the selectivity index; series mostly up to 57.5 µM
Procedure, shortened: as §2

JEG-3 = assay: as above; conditions: Gynecologic cancer cell panel viability, ATPlite luminescence, 48 h; series mostly up to 57.5 µM
Procedure, shortened: as §2

OV90 = assay: as above; conditions: Gynecologic cancer cell panel viability, ATPlite luminescence, 48 h; series mostly up to 57.5 µM
Procedure, shortened: as §2

PA-1 = assay: as above; conditions: Gynecologic cancer cell panel viability, ATPlite luminescence, 48 h; series mostly up to 57.5 µM
Procedure, shortened: as §2

CASKI = assay: as above; conditions: Gynecologic cancer cell panel viability, ATPlite luminescence, 48 h; series mostly up to 57.5 µM
Procedure, shortened: as §2

C33A = assay: as above; conditions: Gynecologic cancer cell panel viability, ATPlite luminescence, 48 h; series mostly up to 57.5 µM
Procedure, shortened: as §2

SKOV3 = assay: as above; conditions: Gynecologic cancer cell panel viability, ATPlite luminescence, 48 h; series mostly up to 57.5 µM
Procedure, shortened: as §2

HACAT [2] = assay: qHTS assay to identify novel small-molecules to repurpose for Merkel cell carcinoma treatment (AID 1296009); conditions: MCC and control cell lines, CellTiter-Glo viability, 72 h; at 44.8 µM (top of the series) unless noted; note: nearly all actives have a fitted effect of over 60% in size
Procedure, shortened: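 Cell viability, measured as CellTiter-Glo luminescence, was normalized between DMSO and no-cell wells. The cells had been exposed to 8- or 11-point compound dilutions for 72 hr at 37 degree celsius.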

C[C@H]1C[C@@H]2[C@H]([C@@H](O)C[C@@]3(C)[C@H]2CC[C@]3(O)C(=O)COC(=O)CCC(=O)O)[C@@]2(C)C=CC(=O)C=C12
inactive: max response (KB-3-1) -6.8%

CS/C=C/C(=O)O[C@@H]1CCC2=CC(=O)C(=C(C)C)C[C@]2(C)[C@H]1C
inactive: max response (HaCat [1]) -6.05% | max response (NIH3T3) -13.9% | Potency (CAOV3) | Potency (Es-2) | Potency (HeLa) | Potency (Hek293T) | Potency (JEG-3) | Potency (OV90) | Potency (PA-1)

CO[C@H]1C[C@H](O[C@H]2[C@H](C)O[C@@H](O[C@@H]3/C(C)=C/C[C@@H]4C[C@@H](C[C@]5(C=C[C@H](C)[C@@H](C6CCCCC6)O5)O4)OC(=O)[C@@H]4C=C(C)[C@@H](O)[C@H]5OC/C(=C\C=C\[C@@H]3C)[C@]54O)C[C@@H]2OC)O[C@@H](C)[C@@H]1O
active: Potency (KB-3-1) 20.6 µM

C=CC(=O)Nc1cc(-n2c(=O)ccc3cnc4ccc(-c5ccc(NS(C)(=O)=O)cc5)cc4c32)ccc1C
inactive: max response (HaCat [1]) -9.43% | max response (NIH3T3) -11.5% | Potency (CAOV3) | Potency (CASKI) | Potency (Es-2) | Potency (HeLa) | Potency (Hek293T) | Potency (JEG-3) | Potency (OV90)

CCC(=O)OCC(=O)[C@@]1(OC(=O)CC)[C@H](C)C[C@H]2[C@@H]3CCC4=CC(=O)C=C[C@]4(C)[C@@]3(F)[C@@H](O)C[C@@]21C
inactive: max response (KB-3-1) -9.03%

OC(CC1c2ccccc2-c2cncn21)C1CCCCC1 (stereo not given)
inactive: max response (HaCat [1]) -2.64% | max response (NIH3T3) -17.5% | Potency (C33A) | Potency (CAOV3) | Potency (CASKI) | Potency (Es-2) | Potency (HeLa) | Potency (Hek293T) | Potency (JEG-3) | Potency (OV90) | Potency (PA-1) | Potency (SKOV3)

COc1ccc(C#Cc2ccc(C(=O)N3CCC[C@@H](CO)C3)cc2)cc1
inactive: max response (HaCat [1]) 1.97% | max response (NIH3T3) -25.7% | Potency (C33A) | Potency (CASKI) | Potency (Es-2) | Potency (HeLa) | Potency (Hek293T) | Potency (JEG-3) | Potency (OV90) | Potency (PA-1) | Potency (SKOV3)

CCOC(=O)Cc1cccc(-c2cc(CCCCCCc3ccc(O[C@H]4O[C@H](COC(C)=O)[C@@H](OC(C)=O)[C@H](OC(C)=O)[C@@H]4OC(C)=O)c(-c4cccc(CC(=O)OCC)c4)c3)ccc2O[C@H]2O[C@H](COC(C)=O)[C@@H](OC(C)=O)[C@H](OC(C)=O)[C@@H]2OC(C)=O)c1
inactive: max response (KB-3-1) -10.9%

O=C(NCCN1CCN(c2cccc3ccc(O)cc23)CC1)c1ccc(F)cc1
inactive: max response (HaCat [1]) -4.85% | max response (NIH3T3) 3.66% | Potency (C33A) | Potency (CAOV3) | Potency (CASKI) | Potency (Es-2) | Potency (HeLa) | Potency (Hek293T) | Potency (JEG-3) | Potency (OV90) | Potency (PA-1) | Potency (SKOV3)

C=C(C)C(=O)O[C@H]1/C(C=O)=C\CC/C(CO)=C/[C@H]2OC(=O)C(=C)[C@@H]2[C@@H]1OC
inactive: outcome (HaCat [1]) | outcome (HACAT [2]) | Potency (C33A) | Potency (CAOV3) | Potency (CASKI) | Potency (Es-2) | Potency (HeLa) | Potency (Hek293T) | Potency (JEG-3) | Potency (OV90) | Potency (PA-1) | Potency (SKOV3)

COc1cc(/C=C/C(=O)NCCn2c(C(F)(F)F)cc3ccccc32)cc(OC)c1OC
inactive: max response (HaCat [1]) -29.1% | max response (NIH3T3) -23.8% | Potency (C33A) | Potency (CAOV3) | Potency (CASKI) | Potency (Es-2) | Potency (HeLa) | Potency (Hek293T) | Potency (JEG-3) | Potency (OV90) | Potency (PA-1)

O=S(O)CNc1ccc(S(=O)(=O)c2ccc(NCS(=O)O)cc2)cc1
inactive: max response (KB-3-1) -17.8%

CCC(=O)OCC(=O)[C@@]1(OC(=O)CC)[C@@H](C)C[C@H]2[C@@H]3CCC4=CC(=O)C=C[C@]4(C)[C@@]3(Cl)[C@@H](O)C[C@@]21C
inactive: max response (KB-3-1) -12.3%

CCOC(=O)[C@H](CCc1ccccc1)N[C@@H](C)C(=O)N1CC2(C[C@H]1C(=O)O)SCCS2
inactive: max response (KB-3-1) -20.5%

NCCCNCCCCNC(=O)C(O)NC(=O)CCCCCCN=C(N)N (stereo not given)
inactive: max response (KB-3-1) -11.3%

CCC(c1ccccc1)c1noc(CCN(CC)CC)n1 (stereo not given)
inactive: max response (KB-3-1) -6.24%

CCCCCCCCCCCCCCCCCC(=O)OCCO
inactive: max response (KB-3-1) -9.35%

CC1(C)S[C@@H]2[C@H](NC(=O)C(C(=O)Oc3ccc4c(c3)CCC4)c3ccccc3)C(=O)N2[C@H]1C(=O)O (stereo not given in full)
inactive: max response (KB-3-1) 21.3%

CC(C)(C)CC(=O)OCC(=O)[C@@]12OC(C)(C)O[C@@H]1C[C@H]1[C@@H]3CCC4=CC(=O)C=C[C@]4(C)[C@@]3(F)[C@@H](O)C[C@@]12C
inactive: max response (KB-3-1) 0.193%

Nc1c(CC(=O)O)cccc1C(=O)c1ccccc1
inactive: max response (KB-3-1) -7.36% and -8.46%

C[C@@H]1C[C@H]2C3C[C@H](F)C4=CC(=O)C=CC4(C)[C@@]3(F)[C@@H](O)CC2(C)[C@@]1(O)C(=O)COC(=O)C(C)(C)C (stereo not given in full)
inactive: max response (KB-3-1) 27.2%

CCCCCCCCCCCCCCCC(=O)OC[C@@H](COP(=O)([O-])OCC[N+](C)(C)C)OC(=O)CCCCCCCCCCCCCCC
inactive: max response (KB-3-1) 1.61%

NNc1nnc(Cc2ccncc2)c2ccccc12
inactive: max response (KB-3-1) -26.3%

CCOc1ccc(N=C(C)Nc2ccc(OCC)cc2)cc1
inactive: max response (KB-3-1) -26.1%

C=CCNC1=C2C[C@@H](C)C[C@H](OC)[C@H](O)[C@@H](C)/C=C(\C)[C@H](OC(N)=O)[C@@H](OC)/C=C\C=C(/C)C(=O)NC(=CC1=O)C2=O
inactive: max response (KB-3-1) -34.3%

Cc1ccc(C2(O)CCN(CCCC(=O)c3ccc(F)cc3)CC2)cc1
inactive: max response (KB-3-1) -11.9%
